Measured values from PubChem BioAssay (NCI).
Where “and” joins values, the source holds several entries; their conditions need not be identical. Equal values may be shown once. The panel holds about 83,000 compounds, 20% with a hit somewhere; the sample as a whole holds those more often.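 Treatment: one concentration, 48 hours, 96-well format. Scoring: percent growth, with anything below 10 considered active.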 Calls of active or inactive are those of the source.

tested on: NCI-H322M lung; assay: NCI-60 one-dose screen, 48 h (100 = growth as untreated, 0 = no growth, -100 = all killed); settings: 10 µM unless noted
Description: Growth inhibition of the NCI-H322M human Non-Small Cell Lung tumor cell line is measured as a screen for anti-cancer activity. Cells are grown in 96 well plates and exposed to the test compound for 48 hours. Compounds are tested at a single concentration, which is 10^-5 M for most compounds. The reported endpoint is percent growth (GI% or GIPRCNT), where numbers from 0 - 100% represent growth inhibition, and numbers from -100% - 0 represent cell death. For example, a value of 40 represents 60% growth inhibition. A value of 0 means no net growth occurred over the course of the experiment. A value of -40 indicates 40% of cells at the beginning of the experiment died by the end of the experiment. A value of -100 means all cells are dead at the end of the experiment.
NCI-60 Human Tumor Cell Lines Screen was performed using the standard one-dose NCI protocol, which is described in more detail at https://dtp.cancer.gov/discovery_development/nci-60/default.htm.
Compounds with GIPRCNT values below 10 were considered active. Activity score was based on GIPRCNT using the following formula: […]
Score is 0 for GIPRCNT values of 100 or above, 50 for GIPRCNT values of 0, and 100 for GIPRCNT values of -100.

Structure (SMILES) | growth
Cc1ccc(-c2nc3nc(-c4ccc(F)cc4)nc(N4CCCNCC4)c3o2)cc1 | -99% (active)
O=C(Nc1ccc(F)cc1)c1cc2cc(Nc3nc(-c4ccccc4)nc4ccccc34)ccc2oc1=O | 100% (inactive)
CSc1nnc(-c2cc3c([nH]c4ccccc43)c(-c3cccc(O)c3)n2)n1-c1ccc(C)cc1 | 70.3% (inactive)
Cc1ccc2nc3ccccc3c(NCc3ccc(Cl)cc3)c2c1 | 55.9% (inactive)
CCOC(=O)C(=Cc1ccc(C#N)cc1)C(=O)OCC | 73.2% (inactive)
O=C(NCc1ccc(Cn2c(=O)sn(-c3ccc(Cl)cc3)c2=O)cc1)OCc1ccc2c(Cl)cc(Cl)c(O)c2n1 | 45.7% (inactive)
CC1(C)C(N)=Nc2cc(OCCCCN3Cc4ccccc4C3)c(OCC3CC3)cc21 | 79.9% (inactive)
COC(=O)c1c2c(c(C)[n+]([O-])c1C)C(=O)C(NCCN1CCOCC1)=CC2=O | 72.5% (inactive)
COc1ccc(Nc2ncnc3ccc(-c4cncc(NS(C)(=O)=O)c4)cc23)cc1Cl | 54.6% (inactive)
C=C1C(=O)O[C@H]2[C@H]1CC/C(COC(=O)NCc1ccc(Cn3c(=O)sn(CCCI)c3=O)cc1)=C\CC[C@@]1(C)O[C@@H]21 | 97.5% (inactive)
O=C(CCl)N(O)c1ccc(/C=C/c2ccccc2)cc1 | 99.5% (inactive) and 91.5% (inactive)
Cc1oc2c(Cc3ccc(NC(=O)c4ccc(Cl)cc4)cc3)ncnc2c1C(=O)NO | 93.1% (inactive)
C=C(c1ccc(C(=O)O)cc1)c1cc2c(cc1C)C(C)(C)CCC2(C)C | 72% (inactive)
CC[C@H](C)[C@H](NC(=O)[C@H](CCCCN)NC(=O)[C@H](CCCCN)NC(=O)[C@@H](NC(=O)[C@@H](NC(=O)[C@@H](N)Cc1cnc[nH]1)[C@@H](C)CC)[C@@H](C)CC)C(=O)N[C@@H](CCCNC(=N)N)C(=O)N[C@H](C(=O)N[C@@H](Cc1c[nH]c2ccccc12)C(=O)N[C@@H](Cc1ccc(O)cc1)C(=O)N[C@@H](CCCNC(=N)N)C(=O)N[C@@H](CCCCN)C(=O)N[C@@H](C)C(=O)N[C@@H](Cc1c[nH]c2ccccc12)C(=O)N[C@@H](Cc1cnc[nH]1)C(=O)N[C@H](C(=O)N[C@@H](CC(C)C)C(=O)NCC(=O)N[C@@H](CCCCN)C(=O)N[C@H](C(N)=O)C(C)C)C(C)C)[C@@H](C)O | 25.1% (inactive)
O=C1OCC2=C1C(c1cccc(C(F)(F)F)c1)c1cc3c(cc1N2CCO)OCCO3 (stereo not given) | 51.3% (inactive)
O=C(/C=C/c1cccs1)Nc1ncc(Cc2ccc(Cl)c(Cl)c2)s1 | 76.5% (inactive)
Cc1ccc(NC(=O)c2sc3nc(C)c(C(=O)c4ccccc4)cc3c2N)cc1 | 92.2% (inactive)
Cc1ccc(S(=O)(=O)Nc2cc(Sc3ccccc3)c(O)c3ccccc23)cc1 | 102% (inactive)
CCCCCCCCCCCCCCCC[N+](C)(C)CCN(Cc1ccc(OC)cc1)c1ncccn1 | -81.8% (active) and 74.2% (inactive)
COc1ccc(Cn2cc(C(=O)Nc3cccnc3Nc3ccccc3)nn2)cc1 | 95.7% (inactive)

Structure (SMILES) | growth
Clc1ccc2c(c1)N(c1ncnc3ccc(-c4cnc5[nH]ccc5c4)cc13)CC2 | 41.3% (inactive)
COc1cc(NC2CCCCC2O)c2nc(-c3ccc(Cl)cc3)ccc2c1 (stereo not given) | 88.8% (inactive) and 88.2% (inactive)
[Cu+].[NH-][C@H]1C[N-]C(=O)[C@H]([C@H]2CCN=C(N)N2)[N-]C(=O)/C(=C\NC(N)=O)[N-]C(=O)[C@H](CNC(=O)C[C@@H](N)CCCN)[N-]C(=O)[C@H](CO)[N-]C1=O | 106% (inactive)
CCOc1nc(-c2ccccc2)cc2c(O)c(C(=O)N/N=C/c3ccc(N(C)C)cc3)[nH]c(=O)c12 | 113% (inactive)
O=C(NCc1cccnc1)/C(=C\c1ccc(Br)cc1)S(=O)(=O)c1ccccc1 | 1.87% (active)
Cc1ccc(Cc2cnc(NC(=O)c3cc(C)oc3C)s2)cc1 | 70.8% (inactive)
CCOc1ccccc1NC(=O)c1cc2ccccc2cc1O | 84.1% (inactive)
CC(C)(C)c1cc(NC(=O)Nc2ccc(-c3cn4c(n3)sc3cc(OCCN5CCOCC5)ccc34)cc2)no1 | 34.9% (inactive) and 54.5% (inactive)
O=C(NNc1ccccc1)c1ccccc1 | 66.8% (inactive)
Nc1ncc(-c2ccc3ncnc(N4CCc5ccc(Cl)cc54)c3c2)cc1C(F)(F)F | 7.25% (active)
C[C@]12CCc3c(ccc4cc(O)ccc34)[C@@H]1C[C@H](O)[C@@H]2O | 107% (inactive)
Cn1cc(C2=C(c3cccc4ccccc34)C(=O)NC2=O)c2cc(Br)ccc21 | 100% (inactive)
COc1cc(N=Nc2ccc(O)c3ncccc23)c2ncccc2c1 | 55.9% (inactive)
Cn1cc(-c2nonc2-c2cn(C)c3ccc(Br)cc23)c2ccccc21 | 64% (inactive)
COc1ccc(C(=O)/C=C/c2ccc(OCc3ccc(Cl)cc3)cc2)cc1OC | 40.4% [100 µM] (inactive)
O=C(Cn1cc(CN2CCN(c3ccnc4cc(Cl)ccc34)CC2)nn1)Nc1cccc([N+](=O)[O-])c1 | 91.9% (inactive)
NS(=O)(=O)OCC1OC(n2cnc3cncnc32)C(O)C1O (stereo not given) | -26.7% [0.1 µM] (active) and 12.1% [0.1 µM] (inactive)
Cc1nnc(NS(=O)(=O)c2ccc(N=Nc3ccc(N)nc3N)cc2)s1 | 114% (inactive) and 92.8% (inactive)
O=C1N=c2ccccc2=C1c1sc(=S)n(C2CC(=O)N(c3ccc(Cl)cc3)C2=O)c1O (stereo not given) | 104% (inactive)
O=C1C=CC(=O)N1c1ccc2ccccc2c1 | 118% (inactive) and 103% (inactive)
